Data taken from PubChem BioAssay (NCATS).
Records with an inconclusive call do not appear. The source made the active and inactive calls. Calls follow the shape of the dose curve; as a rule, active = well fitted curve in the direction sought with a large enough effect; inconclusive = small, poorly fitted or top-dose-only effect, or another doubt; inactive = no such curve, though single readings can be large; an effect the other way counts as inactive or inconclusive.

Columns and labels:
[1] = Cellular Toxicity (caspase-3) Mesangial (AID 660); details: mesangial cells, normalized: DMSO 0%, 100 µM tamoxifen 100%; at 91.7 µM (top of the series)
How it was run: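 Human renal glomerular mesangial cells (1000/well) were treated with compounds for 16 h at 37 °C in complete medium, then caspase 3/7 activity was read by Caspase-Glo luminescence. Data were normalized to DMSO and 100 uM tamoxifen; AC50 from Hill fits.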

[2] = Cellular Toxicity (caspase-3) SK-N-SH (AID 661); details: SK-N-SH caspase-3 activation, qHTS, DMSO as zero, staurosporine as full; series mostly up to 91.7 µM
How it was run: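 SK-N-SH human neuroblastoma cells (1500/well) were treated with compounds for 16 hr at 37 °C in complete medium; caspase 3/7 activity was read by Caspase-Glo luminescence. AC50 came from Hill fits of data normalized to DMSO and 10 uM staurosporine.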

[3] = Cellular Toxicity (caspase-3) H-4-II-E (AID 663); details: H-4-II-E rat hepatoma, scaled: DMSO 0%, 100 µM tamoxifen 100%; at 92.2 µM (top of the series);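 also: cells exposed to compound for 16 hr before readout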
How it was run: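 Rat hepatoma H-4-II-E cells (1500/well) plated 5 hr, then exposed to compound titrations for 16 hr at 37 °C. Caspase-Glo 3/7 luminescence read after 20 min at RT; data normalized to DMSO and 100 uM tamoxifen, AC50 from Hill fits.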

[4] = Cellular Toxicity (caspase-3) Hek293 (AID 664); details: HEK293 caspase-3 activation, DMSO = 0%, 100 µM tamoxifen = 100%; at 92.2 µM (top of the series);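 also: cells exposed to compound for 16 h at 37 °C before readout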
How it was run: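 HEK293 cells were exposed to compounds in complete medium for 16 hr at 37 °C, then caspase-3/7 activity was read by Caspase-Glo 3/7 luminescence after 20 min at room temperature. Data normalized to DMSO and 100 uM tamoxifen; AC50 from Hill fits.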

[5] = Cellular Toxicity (caspase-3) N2a (AID 665); details: N2a cells, luminescence, normalized: DMSO 0%, 10 µM staurosporine 100%; series mostly up to 92.2 µM;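 also: compound exposure lasted 16 h at 37 °C before readout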
How it was run: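 Mouse N2a neuroblastoma cells (1500/well) were treated with compounds for 16 h at 37 °C, then caspase-3/7 activity was read by Caspase-Glo luminescence after 1 h at room temperature. Data were normalized to DMSO and 10 uM staurosporine; AC50 from Hill fits.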

[6] = Cellular Toxicity (caspase-3) NIH 3T3 (AID 666); details: NIH 3T3 caspase-3 activation, apoptosis/toxicity, 0% DMSO, 100% is 100 µM tamoxifen; series mostly up to 92.2 µM;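 also: caspase signal read after 16 h compound exposure; 0% = DMSO basal and 100% = 100 µM tamoxifen stimulation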
How it was run: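 Mouse NIH 3T3 fibroblasts (1000 cells/well) were treated with compound for 16 hr at 37°C in complete medium; caspase-3/7 activity was read by Caspase-Glo luminescence. Normalized to DMSO and 100 uM tamoxifen; AC50 from Hill fits.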

[7] = Cellular Toxicity (caspase-3) Renal Proximal Tubule (AID 667); details: renal proximal tubule cells, primary cells freshly taken from rat; Potency: caspase-3 activation; series mostly up to 91.7 µM;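 also: cells exposed to compound for 16 hours at 37 °C before detection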
How it was run: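 Primary rat proximal tubule cells, 1000/well, 5 h plating at 37 °C, then compound 16 h at 37 °C. Caspase-Glo 3/7 reagent, 1 h RT, luminescence. Normalized to DMSO (basal) and 10 uM staurosporine (100%); Hill-fit AC50.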

[8] = target: Cytochrome P450 3A4 (Homo sapiens) (UniProt P08684); assay: qHTS Assay for Inhibitors and Substrates of Cytochrome P450 3A4 (AID 884); details: recombinant CYP3A4, Luciferin-PPXE luminescence; series mostly up to 57.1 µM; also: % is scaled to controls: 0 for no effect and ±100 for the full control effect; nearly all actives have a fitted effect of over 50% in size
Chain of Cytochrome P450 3A4 (Homo sapiens) (P08684 whole entry, looked up): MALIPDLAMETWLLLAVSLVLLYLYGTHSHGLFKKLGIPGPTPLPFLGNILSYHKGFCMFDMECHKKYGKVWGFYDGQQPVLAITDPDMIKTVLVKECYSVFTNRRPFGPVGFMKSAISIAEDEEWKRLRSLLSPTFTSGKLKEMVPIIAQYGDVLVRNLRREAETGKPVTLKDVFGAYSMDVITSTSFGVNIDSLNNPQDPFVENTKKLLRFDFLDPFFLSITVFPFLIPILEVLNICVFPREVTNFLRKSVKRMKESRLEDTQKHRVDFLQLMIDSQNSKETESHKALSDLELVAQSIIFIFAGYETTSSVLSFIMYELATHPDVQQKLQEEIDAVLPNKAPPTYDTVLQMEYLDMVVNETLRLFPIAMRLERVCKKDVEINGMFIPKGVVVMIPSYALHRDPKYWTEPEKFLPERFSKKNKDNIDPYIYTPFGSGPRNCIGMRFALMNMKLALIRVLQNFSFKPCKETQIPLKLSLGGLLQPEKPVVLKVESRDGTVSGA
How it was run: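 20 nM human CYP3A4 with 25 uM Luciferin-PPXE (at KM) in 200 mM KPO4, preincubated 10 min with compound; NADPH regeneration started a 60 min RT reaction. Luciferin detected by luminescence, normalized to 57 uM ketoconazole as full inhibition.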

[9] = Cell Viability - LYMP2-001 (AID 921); details: LYMP2-001 lymphoblastoid cell viability; series mostly up to 92.2 µM;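 also: 0% = DMSO only and full inhibition = tetraoctylammonium bromide control wells; nearly all actives have a fitted effect of over 70% in size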
How it was run: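 Human lymphoblastoid cells (Coriell), 2500 per well, were preincubated 5 hr at 37 C, then exposed to compounds in complete medium for 24 hr at 37 C. Cellular ATP was read by CellTiter-Glo luminescence; AC50 from Hill fits of concentration-response data.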

[10] = MultiTox-Fluor Cytotoxicity Assay - LYMP1-001 - Dead Cells (AID 946); details: LYMP1-001 lymphoblastoid cells, dead-cell protease fluorescence; series mostly up to 92.2 µM
How it was run: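 Cytotoxicity as increased dead-cell protease fluorescence (bis-AAF-R110, 485/520 nm), read 60 min after MultiTox-Fluor reagent. Human lymphoblastoid line exposed 16 h; Hill-fitted AC50, with DMSO as 0% and 15 uM tetraoctylammonium bromide as 100%.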

[11] = Cell Viability - LYMP1-002 - Assay at 16 hr (AID 948); details: LYMP1-002 lymphoblastoid cell viability; series mostly up to 92.2 µM;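 also: 0% = DMSO alone and full effect = 92 µM tetraoctylammonium bromide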
How it was run: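 Human lymphoblastoid cells (LYMP1-002), 2500/well, were preincubated 5 hr at 37 C, then exposed to compounds for 16 hr at 37 C in complete medium. Cellular ATP was read by CellTiter-Glo luminescence after 30 min at room temperature; AC50 from Hill fits.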

[12] = MultiTox-Fluor Cytotoxicity Assay - LYMP1-002 - Live Cells (AID 955); details: LYMP1-002 lymphoblastoid live-cell protease fluorescence viability; series mostly up to 46.1 µM; also: % is scaled to controls: 0 for no effect and ±100 for the full control effect
How it was run: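 Human lymphoblastoid LYMP1-002 cells, 2500/well in complete medium, rested 5 hr at 37 C, then exposed to compounds for 16 hr at 37 C. Live-cell protease cleavage of GF-AFC read by fluorescence (Ex/Em 405/510) after 60 min at room temperature; AC50 from Hill fits.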

[13] = MultiTox-Fluor Cytotoxicity Assay - LYMP1-002 - Dead Cells (AID 960); details: LYMP1-002 lymphoblastoid cells, dead-cell protease fluorescence; series mostly up to 46.1 µM; also: nearly all actives have a fitted effect of over 60% in size
How it was run: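 Human lymphoblastoid cells (LYMP1-002), 2500/well in complete medium, were exposed to compounds for 16 hr at 37 C. Dead-cell protease activity was read as bis-AAF-R110 fluorescence (Ex/Em 485/520), normalized to DMSO and 15 uM tetraoctylammonium bromide; AC50 from Hill fits.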

[14] = MultiTox-Fluor Cytotoxicity Assay - LYMP1-003 - Dead Cells (AID 961); details: LYMP1-003 lymphoblastoid cells, dead-cell protease fluorescence; series mostly up to 92.2 µM; also: nearly all actives have a fitted effect of over 70% in size
How it was run: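 Dead-cell protease release, detected as bis-AAF-R110 fluorescence at 485/520 nm, was measured in LYMP1-003 cells after 16 h compound treatment at 37 C. AC50 values came from Hill-modeled qHTS curves normalized to DMSO (0%) and 15 uM tetraoctylammonium bromide (100%).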

[15] = MultiTox-Fluor Cytotoxicity Assay - LYMP1-003 - Live Cells (AID 962); details: LYMP1-003 lymphoblastoid cells, MultiTox-Fluor live-cell protease fluorescence; series mostly up to 92.2 µM;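 also: 0% = DMSO only and full loss = 92 µM tetraoctylammonium bromide; cytotoxic hits lower the live-cell protease signal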
How it was run: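 LYMP1-003 human lymphoblastoid cells (2500/well) in complete medium were preincubated 5 hr at 37 C, then exposed to compounds for 16 hr at 37 C. Live-cell protease cleavage of GF-AFC read by fluorescence (Ex/Em 405/510); AC50 from Hill fits.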

[16] = Cell Viability - LYMP1-003 - Assay at 24 hr (AID 963); details: LYMP1-003 lymphoblastoid cell viability; series mostly up to 92.2 µM;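 also: plate controls were DMSO only for no effect and tetraoctylammonium bromide positive control for full effect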
How it was run: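 Human lymphoblastoid LYMP1-003 cells (2500/well) were rested 5 hr at 37 C, then exposed to compounds in complete medium for 24 hr at 37 C. Cellular ATP was quantified by CellTiter-Glo luminescence, and AC50 values came from Hill fits of concentration-response data.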

[17] = Cell Viability - LYMP1-003 - Assay at 40 hr (AID 964); details: LYMP1-003 lymphoblastoid viability; series mostly up to 92.2 µM; also: % is scaled to controls: 0 for no effect and ±100 for the full control effect; nearly all actives have a fitted effect of over 60% in size
How it was run: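 Human lymphoblastoid LYMP1-003 cells, 2500/well in complete medium, rested 5 hr at 37 C, then exposed to compounds for 40 hr at 37 C. Viability read as intracellular ATP by CellTiter-Glo luminescence; AC50 from Hill fits of concentration-response data.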

[18] = Cell Viability - LYMP2-003 (AID 965); details: LYMP2-003 lymphoblastoid cell viability; series mostly up to 92.2 µM;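 also: cells exposed to compounds for 24 h before reading; 0% = DMSO only and full effect = 92 µM tetraoctylammonium bromide; nearly all actives have a fitted effect of over 50% in size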
How it was run: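 Human lymphoblastoid cells (2500/well) were pre-incubated 5 hr at 37 C, then exposed to compounds over a concentration range for 24 hr at 37 C. Intracellular ATP was read by CellTiter-Glo luminescence; AC50 came from Hill-equation fits.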

NC(N)=S
inactive: caspase-3 activation [1] -0.0158% | outcome [2] | caspase-3 activation [3] 1.67% | caspase-3 activation [4] -1.2% | outcome [5] | outcome [6] | Potency [7] | Potency [8] | Potency [9] | outcome [10] | outcome [11] | outcome [12] | outcome [13] | Potency [14] | Potency [15] | Potency [16] | Potency [17] | Potency [18]

O=[N+]([O-])c1ccc(Cl)cc1Cl
inactive: caspase-3 activation [1] 0.652% | outcome [2] | caspase-3 activation [3] 1.21% | caspase-3 activation [4] 1.91% | outcome [5] | outcome [6] | Potency [7] | Potency [8] | Potency [9] | outcome [10] | outcome [11] | outcome [12] | outcome [13] | Potency [15] | Potency [16] | Potency [17]

CCCCCNCCCCC
inactive: caspase-3 activation [1] 0.424% | outcome [2] | caspase-3 activation [3] 0.00908% | caspase-3 activation [4] 1.85% | outcome [5] | outcome [6] | Potency [7] | Potency [8] | Potency [9] | outcome [11] | outcome [12] | outcome [13] | Potency [14] | Potency [15] | Potency [16] | Potency [17] | Potency [18]

CCC(C)=O
inactive: caspase-3 activation [1] -0.0673% | outcome [2] | caspase-3 activation [3] 0.152% | caspase-3 activation [4] -2.5% | outcome [5] | outcome [6] | Potency [7] | Potency [8] | Potency [9] | outcome [10] | outcome [11] | outcome [12] | outcome [13] | Potency [15] | Potency [16] | Potency [17] | Potency [18]

COc1ccccc1[N+](=O)[O-]
inactive: caspase-3 activation [1] -1.05% | outcome [2] | caspase-3 activation [3] 0.0394% | caspase-3 activation [4] -0.651% | outcome [5] | outcome [6] | Potency [7] | Potency [8] | Potency [9] | outcome [10] | outcome [11] | outcome [12] | outcome [13] | Potency [14] | Potency [15] | Potency [16] | Potency [17] | Potency [18]

C=C(C)OC(C)=O
inactive: caspase-3 activation [1] -0.109% | outcome [2] | caspase-3 activation [3] 2.67% | caspase-3 activation [4] -0.975% | outcome [5] | outcome [6] | Potency [7] | Potency [8] | Potency [9] | outcome [10] | outcome [11] | outcome [12] | Potency [14] | Potency [15] | Potency [16] | Potency [17] | Potency [18]

CC(=O)Nc1ccc(C)cc1
inactive: caspase-3 activation [1] 0.522% | outcome [2] | caspase-3 activation [3] 0.606% | caspase-3 activation [4] 0.349% | outcome [5] | outcome [6] | Potency [7] | Potency [8] | Potency [9] | outcome [10] | outcome [11] | outcome [12] | outcome [13] | Potency [14] | Potency [15] | Potency [16] | Potency [17] | Potency [18]
